CYP2C9 act – increases human cytochrome P450 2C9 activity. activation factor at 5 µM. recombinant CYP2C9, luciferin-H conversion, luminescence; active compounds read high; factor 1 = untreated enzyme, 0 = blocked. 96,000 tested, 1.4% active;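 active = activation factor of 2 or more for CYP2C9 at a 5 µM dose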;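 note: 0 = sulfaphenazole-blocked wells and 1 = vehicle-only wells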
CYP2C19 act – activators of human cytochrome P450 2C19; recombinant CYP2C19, luciferin-H EGE luminescence; active compounds read high; 0 = fully inhibited enzyme, 1 = untreated enzyme; 96,000 tested, under 10 active; AID 1025; activation factor at 5 µM;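 active = activation factor of at least 2 at 5 µM in the primary screen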;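 note: 0 = wells with 2.5 mM tranylcypromine and 1 = vehicle-only wells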
Target sequence (P33261 whole entry, looked up): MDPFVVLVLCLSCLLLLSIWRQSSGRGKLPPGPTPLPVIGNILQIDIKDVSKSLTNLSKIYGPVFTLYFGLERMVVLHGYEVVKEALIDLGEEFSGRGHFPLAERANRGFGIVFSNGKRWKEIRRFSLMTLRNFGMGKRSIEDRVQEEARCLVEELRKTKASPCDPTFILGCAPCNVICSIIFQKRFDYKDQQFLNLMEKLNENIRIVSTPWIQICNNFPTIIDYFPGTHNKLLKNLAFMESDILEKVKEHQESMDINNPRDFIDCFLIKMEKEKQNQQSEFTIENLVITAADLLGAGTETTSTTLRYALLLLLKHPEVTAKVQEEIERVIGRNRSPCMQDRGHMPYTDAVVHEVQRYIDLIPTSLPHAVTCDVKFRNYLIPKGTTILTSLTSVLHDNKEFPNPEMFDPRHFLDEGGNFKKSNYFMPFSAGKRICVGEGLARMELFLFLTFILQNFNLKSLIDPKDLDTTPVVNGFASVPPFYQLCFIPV
CYP2C9 inhib – inhibitors of human CYP2C9; CYP2C9 Supersomes, luciferin-H conversion, luminescence; inhibition, % at 5 µM; 96,000 tested, 20% active;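 active = blocking of liver enzyme CYP2C9 beyond about 50% at 5 µM, limit read from the data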
CYP2C19 inh – human CYP2C19 inhibition; P33261; CYP2C19 Supersomes, luciferin-H EGE luminescence, 30 min; inhibition, % at 5 µM; 96,000 tested, 21% active;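 active = CYP2C19 inhibition above a set limit at 5 µM in the primary screen, cut at about 50% in these data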;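 note: plate controls were negative control wells for no effect and 2.5 mM tranylcypromine positive control for full effect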
Measles CPE – protection of cells from measles virus | Measles virus-infected cells, CPE protection, absorbance | protection (pct of control), % at 4 µM | 140,000 tested, 1.5% active; in the data active = protection mostly above about 24%, no sharp cut-off; inactive = mostly below about 26%
An asterisk follows results filed as active. In the library only some 22% were active in any assay of this set; here they are far more common.

CCC(=O)N1CCN(CCN=CC2=C(O)CC(c3ccc(OC)cc3)CC2=O)CC1 (stereo not drawn) was read as Measles CPE 9.
`CCC(C)NS(=O)(=O)c1ccc(OCC(=O)Nc2ccc3c(c2)OCCO3)cc1` (stereo not drawn) gave CYP2C9 act 0.4, CYP2C19 act 0.6, CYP2C9 inhib 60*, CYP2C19 inh 40 and Measles CPE 10.
`CCN(CC)c1ncc(C)c(=O)[nH]1` gave CYP2C9 act 1.1, CYP2C19 act 1, CYP2C9 inhib -7 and CYP2C19 inh -2.
Screening Cc1noc(C)c1C(=O)OCC(=O)NCCC1=CCCCC1 returned CYP2C9 act 0.6, CYP2C19 act 0.3, CYP2C9 inhib 42, CYP2C19 inh 70* and Measles CPE 15.
`Cc1cc(NC(=O)CSc2ncccn2)no1` gave Measles CPE 14.
For c1ccc2c(c1)nc1n2C2(N3CCOCC3)CCCC2C1N1CCOCC1 (stereo not drawn) the results were CYP2C9 act 0, CYP2C19 act 0.9, CYP2C9 inhib 99* and CYP2C19 inh 13.
Screening O=C(N/N=C/c1cccc(OCc2ccccc2)c1)c1cccs1 returned CYP2C9 act 0.2, CYP2C19 act 0.7, CYP2C9 inhib 83*, CYP2C19 inh 26 and Measles CPE 7.
Screening Cc1nn2c(-c3ccncc3)nnc2c2ccccc12 returned CYP2C9 act 0.7, CYP2C19 act 0.1, CYP2C9 inhib 26, CYP2C19 inh 85* and Measles CPE 9.
For Fc1cccc(NC(=S)NCc2cccnc2)c1 the results were Measles CPE 12.
For Oc1ccccc1-c1nc(N2CCN(Cc3ccccc3)CC2)c2ccccc2n1 the results were CYP2C9 act 0.3, CYP2C19 act 0.3, CYP2C9 inhib 74*, CYP2C19 inh 65* and Measles CPE 17.
For COc1ccccc1C1(O)CCN(C(=O)c2cccs2)CC1 the results were CYP2C9 act 0.5, CYP2C19 act 0.8, CYP2C9 inhib 54*, CYP2C19 inh 18 and Measles CPE 18.
For COc1cc(NC(=O)C2CCCCC2)c(OC)cc1NC(=O)CCC(=O)NCc1ccco1 the results were CYP2C9 act 0.9, CYP2C19 act 1, CYP2C9 inhib 6, CYP2C19 inh 1 and Measles CPE 3.
For O=C(CSc1nnc(-c2ccccc2O)o1)N1CCc2ccccc2C1 the results were CYP2C9 act 0.7, CYP2C19 act 0.4, CYP2C9 inhib 33, CYP2C19 inh 63* and Measles CPE 28.
`Cn1c(C(=O)O)c(CC(=O)N2CCC(Cc3ccccc3)CC2)c2ccccc21` gave Measles CPE 9.
Cc1ccc(NC(=O)Cc2nc(CSc3nnc(-c4ccc5c(c4)OCO5)o3)cs2)cc1 was read as CYP2C9 act 0.8, CYP2C19 act 0.4, CYP2C9 inhib 20, CYP2C19 inh 61* and Measles CPE 17.
O=C(CCCN1C(=O)c2ccccc2C1=O)Nc1sc2c(c1C(=O)NCc1ccco1)CCC2 was read as CYP2C9 act 0, CYP2C19 act 0.4, CYP2C9 inhib 96*, CYP2C19 inh 65* and Measles CPE 2.
`CC(/C=N\N1CCN(c2ccc(Cl)cc2)CC1)=C\c1ccccc1` gave CYP2C9 act 1, CYP2C19 act 1, CYP2C9 inhib -2, CYP2C19 inh 2 and Measles CPE 5.
`CCCCOC(=O)c1ccc(NC(=O)c2nn(C)cc2Br)cc1` gave Measles CPE 21.
Cc1noc(C)c1COc1cccc(C(=O)Nc2ccc(C#N)cc2)c1 was read as CYP2C9 act 0.7, CYP2C19 act 0.9, CYP2C9 inhib 26, CYP2C19 inh 5 and Measles CPE 13.
Screening Cc1ccsc1C(=O)OCc1csc(-c2ccccc2)n1 returned CYP2C9 act 1.1, CYP2C19 act 0.9, CYP2C9 inhib -6, CYP2C19 inh 6 and Measles CPE 7.
COc1ccc([N+](=O)[O-])cc1NC(=S)Nc1ccccc1 was read as CYP2C9 act 0.6, CYP2C19 act 0.5, CYP2C9 inhib 42, CYP2C19 inh 50* and Measles CPE 9.
`COC(=O)N/N=C(\C)c1ccc2ccccc2c1OC(F)F` gave Measles CPE 3.
CCOC(=O)c1ccc(NCc2nc3ccccc3[nH]2)cc1 was read as CYP2C9 act 0.3, CYP2C19 act 0.9, CYP2C9 inhib 65*, CYP2C19 inh 15 and Measles CPE 6.
`C=CCNC(=O)C1CC(=O)N(c2ccc(OCC(=O)Nc3ccccc3)cc2)C1` (stereo not drawn) gave CYP2C9 act 0.4, CYP2C19 act 0.8, CYP2C9 inhib 55*, CYP2C19 inh 19 and Measles CPE 21.
For Cc1ccc(CNC(=O)CSc2nc3n[nH]c(C)c3c(=N)n2-c2cccc(C)c2)cc1 the results were CYP2C9 act 0.5, CYP2C19 act 0.3, CYP2C9 inhib 54*, CYP2C19 inh 66* and Measles CPE 7.
Screening Clc1ccc(CSc2nnc(-c3ccncc3)o2)cc1 returned CYP2C9 act 0.2, CYP2C19 act 0.1, CYP2C9 inhib 82*, CYP2C19 inh 92* and Measles CPE 1.
For O=C(N/N=C/c1ccc(-c2ccc(S(=O)(=O)Nc3ncccn3)cc2)o1)c1cc2ccccc2cc1O the results were CYP2C9 act 0.2, CYP2C19 act 0.7, CYP2C9 inhib 81*, CYP2C19 inh 30 and Measles CPE 15.
`O=c1cc2c(nn1Cc1cccc(Cl)c1)-c1ccccc1CC2` gave CYP2C9 act 0, CYP2C19 act 0.2, CYP2C9 inhib 100*, CYP2C19 inh 84* and Measles CPE 16.
`NC(=O)c1c(NC(NC(=O)c2ccco2)(C(F)(F)F)C(F)(F)F)sc2c1CCCC2` gave CYP2C9 act 0.8, CYP2C19 act 0.8, CYP2C9 inhib 21, CYP2C19 inh 20 and Measles CPE 4.
Screening Nc1nc(Nc2cccc(F)c2)nc2ccccc12 returned CYP2C9 act 0.4, CYP2C19 act 0.4, CYP2C9 inhib 56*, CYP2C19 inh 62* and Measles CPE 8.
O=C(NCc1cccs1)c1cnc2sccn2c1=O was read as CYP2C9 act 1, CYP2C19 act 1, CYP2C9 inhib 2, CYP2C19 inh 1 and Measles CPE 10.
Screening CCOC(=O)c1c(C)oc(/N=C/c2ccccc2O)c1C#N returned CYP2C9 act 0.7, CYP2C19 act 0.9, CYP2C9 inhib 29, CYP2C19 inh 13 and Measles CPE 8.
`O=C(CN1C(=O)c2cccc3cccc1c23)N1CCN(Cc2ccc3c(c2)OCO3)CC1` gave Measles CPE 2.

Assay outcomes as filed in PubChem.
